In PubChem BioAssay AID1159580 (chemical genetic matrix, 2015):
Out of some 5,500 compounds screened, about 2,000 (36%) were called active. Not shown: some 18% with an inconclusive outcome. Cut-off read from the data, not from the text of the source: active = normalized growth mostly below about 0.91 (no sharp cut-off); inconclusive = no clear call, values can overlap the other calls; inactive = mostly above about 0.92. The list shows a part of the results.

Assay: chemical genetic growth profiling, strain panel (AID 1159580);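 note: tested at 20 µM; growth read once vehicle control cultures reached saturation at 30 °C; 1 = growth at the plate median or of vehicle wells; lower values mean less growth of the strain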
Conditions: S. cerevisiae deletion strains, growth OD

Measured: normalized growth

O=c1cc(-c2ccccc2)oc2cc(O)c(O)cc12
active: locus YAL026C, strain drs2, stronger effect = lower value 0.895 | locus YBR009C, strain hhf1, stronger effect = lower value 0.894 | locus YDR069C, strain doa4, stronger effect = lower value 0.819 | locus YJL164C, strain tpk1, stronger effect = lower value 0.912 | locus YJL166W, strain qcr8, stronger effect = lower value 0.876 | locus YLR262C, strain YPT6 (second series), stronger effect = lower value 0.791 | locus YNL209W, strain ssb2, stronger effect = lower value 0.851 | locus YOR106W, strain vam3, stronger effect = lower value 0.826 | locus YOR270C, strain vph1, stronger effect = lower value 0.773
inactive: locus YAL021C, strain ccr4, stronger effect = lower value 0.934 | locus YAL030W, strain snc1, stronger effect = lower value 0.949 | locus YBL061C, strain skt5, stronger effect = lower value 0.946 | locus YBR023C, strain chs3, stronger effect = lower value 0.973 | locus YBR171W, strain sec66, stronger effect = lower value 0.974 | locus YBR231C, strain swc5, stronger effect = lower value 0.948 | locus YBR279W, strain paf1, stronger effect = lower value 0.945 | locus YCL011C, strain gbp2, stronger effect = lower value 0.943 | locus YCL016C, strain dcc1, stronger effect = lower value 0.948 | locus YCL061C, strain MRC1, stronger effect = lower value 0.979 | locus YCL069W, strain vba3, stronger effect = lower value 0.982 | locus YCR088W, strain abp1, stronger effect = lower value 0.993 | locus YDL005C, strain med2, stronger effect = lower value 0.977 | locus YDL040C, strain nat1, stronger effect = lower value 0.986 | locus YDR001C, strain nth1, stronger effect = lower value 0.981 | locus YDR137W, strain rgp1, stronger effect = lower value 0.856 | locus YDR159W, strain sac3, stronger effect = lower value 0.972 | locus YDR195W, strain ref2 1 | locus YDR297W, strain sur2, stronger effect = lower value 0.952 | locus YDR334W, strain swr1, stronger effect = lower value 0.96 | locus YDR335W, strain msn5, stronger effect = lower value 0.979 | locus YDR392W, strain spt3, stronger effect = lower value 0.979 | locus YEL003W, strain gim4, stronger effect = lower value 0.964 | locus YEL037C, strain rad23, stronger effect = lower value 0.967 | locus YEL061C, strain CIN8 (second series), stronger effect = lower value 0.964 | locus YER015W, strain faa2, stronger effect = lower value 0.946 | locus YER016W, strain bim1, stronger effect = lower value 0.99 | locus YER111C, strain swi4, stronger effect = lower value 0.951 | locus YER155C, strain BEM2 (second series), stronger effect = lower value 0.971 | locus YFR010W, strain ubp6, stronger effect = lower value 0.914 | locus YGL167C, strain pmr1, stronger effect = lower value 0.949 | locus YGL173C, strain kem1, stronger effect = lower value 0.933 | locus YGL227W, strain vid30, stronger effect = lower value 0.973 | locus YGL240W, strain doc1, stronger effect = lower value 0.943 | locus YGL253W, strain hxk2, stronger effect = lower value 0.939 | locus YHR013C, strain ard1, stronger effect = lower value 0.856 | locus YHR027C, strain rpn1, stronger effect = lower value 0.945 | locus YHR030C, strain SLT2, stronger effect = lower value 0.981 | locus YHR079C, strain IRE1, stronger effect = lower value 0.972 | locus YHR142W, strain chs7, stronger effect = lower value 0.941 | locus YJL092W, strain hpr5, stronger effect = lower value 1 | locus YJL095W, strain BCK1 (second series), stronger effect = lower value 0.972 | locus YJL095W, strain BCK1, stronger effect = lower value 0.999 | locus YJL115W, strain asf1, stronger effect = lower value 0.985 | locus YJL129C, strain trk1, stronger effect = lower value 0.912 | locus YJL154C, strain vps35, stronger effect = lower value 0.994 | locus YJL187C, strain SWE1, stronger effect = lower value 0.946 | locus YJR066W, strain TOR1, stronger effect = lower value 0.954 | locus YKL160W, strain elf1, stronger effect = lower value 0.97 | locus YKR026C, strain gcn3, stronger effect = lower value 0.98 | locus YKR091W, strain srl3, stronger effect = lower value 0.983 | locus YLL001W, strain dnm1, stronger effect = lower value 0.975 | locus YLL026W, stronger effect = lower value 1.01 | locus YLL041C, strain sdh2, stronger effect = lower value 0.976 | locus YLR027C, strain aat2, stronger effect = lower value 0.975 | locus YLR113W, strain HOG1, stronger effect = lower value 0.99 | locus YLR221C, strain rsa3, stronger effect = lower value 0.949 | locus YLR258W, strain gsy2, stronger effect = lower value 0.953 | locus YLR320W, strain mms22, stronger effect = lower value 0.97 | locus YLR342W, strain FKS1, stronger effect = lower value 0.936 | locus YLR357W, strain rsc2, stronger effect = lower value 0.903 | locus YLR370C, strain arc18, stronger effect = lower value 0.935 | locus YLR384C, strain iki3, stronger effect = lower value 0.964 | locus YML120C, strain ndi1, stronger effect = lower value 0.951 | locus YMR058W, strain fet3, stronger effect = lower value 0.956 | locus YMR125W, strain sto1, stronger effect = lower value 1.02 | locus YMR129W, stronger effect = lower value 0.972 | locus YMR205C, strain PFK2, stronger effect = lower value 0.955 | locus YMR231W, strain pep5, stronger effect = lower value 0.958 | locus YNL071W, strain lat1, stronger effect = lower value 0.995 | locus YNL183C, strain NPR1, stronger effect = lower value 0.951 | locus YNL248C, strain rpa49, stronger effect = lower value 1.02 | locus YNL322C, strain KRE1 (second series), stronger effect = lower value 0.992 | locus YNR049C, strain mso1, stronger effect = lower value 0.987 | locus YOR001W, strain rrp6, stronger effect = lower value 0.991 | locus YOR070C, strain gyp1, stronger effect = lower value 0.979 | locus YOR080W, strain dia2, stronger effect = lower value 0.976 | locus YOR083W, strain WHI5, stronger effect = lower value 0.961 | locus YOR231W, strain MKK1, stronger effect = lower value 0.996 | locus YOR265W, strain rbl2, stronger effect = lower value 0.95 | locus YOR290C, strain snf2, stronger effect = lower value 0.939 | locus YPL051W, strain arl3, stronger effect = lower value 0.943 | locus YPL078C, strain atp4, stronger effect = lower value 0.986 | locus YPL106C, strain sse1, stronger effect = lower value 0.855 | locus YPL240C, strain hsp82, stronger effect = lower value 0.949 | locus YPL256C, strain CLN2, stronger effect = lower value 0.955
